From PubChem BioAssay AID1159580 (chemical genetic matrix, 2015)
Where “and” joins values, the source holds several entries; their conditions need not be identical. Identical values can stand only once. Hit rate of the full screen: of about 5,500 compounds, about 2,000 (36%) were called active. Not shown: some 18% with an inconclusive outcome. Cut-off read from the data, not from the text of the source: active = normalized growth mostly below about 0.91 (no sharp cut-off); inconclusive = no clear call, values can overlap the other calls; inactive = mostly above about 0.92. The list shows a part of the results.

Assay: chemical genetic growth profiling, strain panel (AID 1159580);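 note: tested at 20 µM; growth read once vehicle control cultures reached saturation at 30 °C; 1 = growth at the plate median or of vehicle wells; lower values mean less growth of the strain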
Details: S. cerevisiae deletion strains, growth OD

Measured: normalized growth

O=C(O)CCCCC1CCSS1 (configuration not stated)
inactive: locus YAL013W, strain DEP1, hits give low values 0.97 | locus YAL021C, strain ccr4, hits give low values 1 | locus YAL026C, strain drs2, hits give low values 0.94 | locus YAL030W, strain snc1, hits give low values 0.974 | locus YBL061C, strain skt5, hits give low values 0.979 | locus YBR009C, strain hhf1, hits give low values 0.933 | locus YBR021W, strain FUR4, hits give low values 0.987 | locus YBR023C, strain chs3, hits give low values 0.977 | locus YBR171W, strain sec66, hits give low values 0.934 | locus YBR229C, strain ROT2, hits give low values 0.953 | locus YBR231C, strain swc5, hits give low values 0.979 | locus YBR279W, strain paf1, hits give low values 0.978 | locus YCL011C, strain gbp2, hits give low values 0.959 | locus YCL016C, strain dcc1, hits give low values 0.983 | locus YCL029C, strain bik1, hits give low values 0.993 | locus YCL061C, strain MRC1, hits give low values 0.956 | locus YCL069W, strain vba3, hits give low values 0.973 | locus YCR088W, strain abp1, hits give low values 0.978 | locus YDL005C, strain med2, hits give low values 1.02 | locus YDL035C, strain GPR1, hits give low values 0.98 | locus YDL040C, strain nat1, hits give low values 0.976 | locus YDL074C, strain BRE1, hits give low values 0.99 | locus YDL101C, strain DUN1, hits give low values 0.978 | locus YDL134C, strain PPH21, hits give low values 0.974 | locus YDL185W, strain tfp1, hits give low values 0.942 | locus YDL192W, strain arf1, hits give low values 0.979 | locus YDR001C, strain nth1, hits give low values 0.971 | locus YDR069C, strain doa4, hits give low values 0.982 | locus YDR101C, strain arx1, hits give low values 0.996 | locus YDR137W, strain rgp1, hits give low values 0.883 | locus YDR150W, strain NUM1, hits give low values 0.958 | locus YDR159W, strain sac3, hits give low values 0.984 | locus YDR162C, strain NBP2, hits give low values 0.938 | locus YDR195W, strain ref2 0.994 | locus YDR297W, strain sur2, hits give low values 0.975 | locus YDR318W, strain mcm21, hits give low values 0.992 | locus YDR334W, strain swr1, hits give low values 0.978 | locus YDR335W, strain msn5, hits give low values 0.97 | locus YDR388W, hits give low values 0.985 | locus YDR392W, strain spt3, hits give low values 0.888 | locus YDR502C, strain sam2, hits give low values 0.975 | locus YEL003W, strain gim4, hits give low values 0.961 | locus YEL037C, strain rad23, hits give low values 0.976 | locus YEL061C, strain CIN8 (second series), hits give low values 0.968 | locus YEL061C, strain CIN8, hits give low values 0.975 | locus YER015W, strain faa2, hits give low values 0.985 | locus YER016W, strain bim1, hits give low values 0.983 | locus YER110C, hits give low values 0.961 | locus YER111C, strain swi4, hits give low values 0.963 | locus YER155C, strain BEM2 (second series), hits give low values 0.922 | locus YER155C, strain BEM2, hits give low values 0.989 | locus YER167W, strain BCK2, hits give low values 0.981 | locus YFR010W, strain ubp6, hits give low values 0.962 | locus YGL078C, strain dbp3, hits give low values 0.981 | locus YGL086W, strain mad1, hits give low values 0.97 | locus YGL167C, strain pmr1, hits give low values 0.95 | locus YGL173C, strain kem1, hits give low values 0.973 | locus YGL227W, strain vid30, hits give low values 0.965 | locus YGL240W, strain doc1, hits give low values 0.956 | locus YGL248W, strain PDE1, hits give low values 0.981 | locus YGL253W, strain hxk2, hits give low values 0.992 | locus YGR078C, strain PAC10, hits give low values 0.999 | locus YGR135W, strain pre9, hits give low values 0.982 | locus YGR229C, strain SMI1, hits give low values 1.01 | locus YGR252W, strain gcn5, hits give low values 0.873 | locus YHR013C, strain ard1, hits give low values 0.935 | locus YHR027C, strain rpn1, hits give low values 0.987 | locus YHR030C, strain SLT2, hits give low values 0.98 and 0.943 | locus YHR079C, strain IRE1 (second series), hits give low values 0.984 | locus YHR094C, strain hxt1, hits give low values 0.981 | locus YHR129C, strain ARP1, hits give low values 0.997 | locus YHR142W, strain chs7, hits give low values 1.02 | locus YHR200W, strain rpn10, hits give low values 0.991 | locus YIL066C, strain RNR3, hits give low values 0.985 | locus YIL073C, strain SPO22, hits give low values 0.978 | locus YIL125W, strain kgd1, hits give low values 0.99 | locus YIR030C, strain dcg1, hits give low values 0.978 | locus YJL092W, strain hpr5, hits give low values 0.972 | locus YJL095W, strain BCK1 (second series), hits give low values 0.975 | locus YJL095W, strain BCK1, hits give low values 1.03 and 0.902 | locus YJL115W, strain asf1, hits give low values 0.978 | locus YJL129C, strain trk1, hits give low values 0.91 | locus YJL134W, strain LCB3, hits give low values 0.977 | locus YJL154C, strain vps35, hits give low values 0.975 | locus YJL164C, strain tpk1, hits give low values 0.967 | locus YJL166W, strain qcr8, hits give low values 0.976 | locus YJL168C, strain set2, hits give low values 0.992 | locus YJL187C, strain SWE1 (second series), hits give low values 0.992 | locus YJL187C, strain SWE1, hits give low values 0.973 | locus YJR043C, strain POL32, hits give low values 1.01
active: locus YHR079C, strain IRE1, hits give low values 0.383 | locus YJR066W, strain TOR1, hits give low values 0.812
